Bioassay records deposited in PubChem BioAssay by National Center for Advancing Translational Sciences (NCATS).
Only a selection was taken, and hits are over-represented in it overall.
NTMT1 inh – Primary qHTS for Inhibitors of N-terminal methyltransferase 1 (NTMT1): MTaseGlo Assay. AID 1645870, 2021. N-terminal Xaa-Pro-Lys N-methyltransferase 1 (Homo sapiens), Q9BV86. Potency, µM (doses to about 114 µM), for the others: at the highest dose activity change, negative = inhibition, usual class: inhibitors. NTMT1 MTase-Glo SAH luminescence, purified enzyme. 59,000 tested, 2.5% active;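 further: potency means the concentration at half of the fitted maximal effect; plate controls were DMSO vehicle for no effect and no enzyme for full effect; nearly all actives have a fitted effect of over 65% in size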
Target sequence (Q9BV86 whole entry, looked up): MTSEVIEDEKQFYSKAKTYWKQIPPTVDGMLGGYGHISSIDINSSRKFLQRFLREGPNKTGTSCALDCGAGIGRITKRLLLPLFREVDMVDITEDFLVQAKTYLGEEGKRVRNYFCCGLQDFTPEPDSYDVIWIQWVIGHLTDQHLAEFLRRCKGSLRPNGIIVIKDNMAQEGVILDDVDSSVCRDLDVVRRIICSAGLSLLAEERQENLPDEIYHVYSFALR
SKOV3 invasion – Primary qHTS assay for Inhibitors of ovarian cancer metastasis using an organotypic tumor microenvironment (TME) model; SKOV3ip1-GFP adhesion/invasion on 3D omental model, fluorescence; Potency, µM (top dose mostly 45.8 µM), for inactives: at the highest dose activity change, negative = inhibition, most hits filed as inhibitors; 46,000 tested, 0.1% active; AID 1963576, 2024;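 further: potency means the concentration at half of the fitted maximal effect; plate controls were DMSO wells for no effect and tomatine positive control wells for full effect; nearly all actives have a fitted effect of over 65% in size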
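Adhesion/invasion was scored as fixed GFP-labeled SKOV3ip1 cell counts (488/509 nm), normalized to DMSO and tomatine controls. Cancer cells in serum-free medium, with four compound doses (0.36-46 umol/L), sat 2 hr at RT then 16 hr at 37 C on a 48 hr fibroblast/mesothelial/ECM culture.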
p53null 39C tox – qHTS Screen for Compounds that Selectively Target Cancer Cells with p53 Mutations: Cytotoxicity of p53 Null Cells at the Nonpermissive Temperature; 55,000 tested, 0.97% active; AID 904, 2007; H1299 p53-null (neo) cells, 39C, ATPlite viability, 24 h; Potency, µM (top dose mostly 46.1 µM), for the others: top-dose activity, negative = cell killing, hits mostly cytotoxic;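 further: potency means the concentration at half of the fitted maximal effect; 0% = DMSO only and -100% = full killing by 100 µM tamoxifen; nearly all actives have a fitted effect of over 50% in size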
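ATP-luminescence viability readout (ATPlite, 20 min RT) after 24 hr compound treatment at 39C of H1299-neo or H1299-p53A138V cells; titration up to 46 uM; normalized to DMSO and 100 uM tamoxifen; Hill-fit AC50.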
p53null 32C tox – qHTS Screen for Compounds that Selectively Target Cancer Cells with p53 Mutations: Cytotoxicity of p53 Null Cells at the Permissive Temperature. H1299-neo p53 null cells, ATP luminescence, 24 h, 32C. Potency, µM (highest dose often 46.1 µM), without a hit: top-dose activity change, negative = cytotoxicity, most hits filed as cytotoxic. 55,000 tested, 0.62% active. AID 903, 2007;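 further: potency means the concentration at half of the fitted maximal effect; 0% = DMSO only and -100% = full killing by 100 µM tamoxifen; nearly all actives have a fitted effect of over 55% in size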
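ATP-content luminescence in p53-null H1299-neo cells after 24 h compound exposure (up to 46 uM) at 32C permissive temperature; 0% and 100% killing set by DMSO and 100 uM tamoxifen; Hill-equation AC50.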
NNMT counter – Counterscreen qHTS for Inhibitors of N-terminal methyltransferase 1 (NTMT1): NNMT MTaseGlo assay; shares compounds with NTMT1 inh; Potency, µM (titrated, usually from 57.1 µM), for inactives: at the top dose activity, negative = inhibition, actives largely listed as inhibitors; 120 tested, 10% active; NNMT MTase-Glo luminescence, SAH detection
An asterisk follows results filed as active; · = no result given; [ ] = another dose, or the depositor's remark. The call rests on the fitted dose curve; in most records, active means well fitted curve in the direction sought with a large enough effect; inconclusive means small, poorly fitted or top-dose-only effect, or another doubt; inactive means no such curve, though single readings can be large; an effect the other way counts as inactive or inconclusive.

SMILES	NTMT1 inh	SKOV3 invasion	p53null 39C tox	p53null 32C tox	others
N#CC(OC1OC(COC2OC(CO)C(O)C(O)C2O)C(O)C(O)C1O)c1ccccc1 (configuration not stated)	16.3%[29.8 µM]	·	·	·
C[C@H]1CCC[C@H](O)CCC/C=C/c2cc(O)cc(O)c2C(=O)O1	1.41µM*	·	·	·	NNMT counter=3.55µM*
N#Cc1cn([C@@H]2O[C@H](CO)[C@H](O)[C@@H]2O)c2ncnc(N)c12	8.91µM*	·	·	·
Oc1cccc2cc(N3CCNCC3)cnc12	0.3%	·	·	·
CC1(C)CC[C@]2(NC(=O)C(C)(F)F)CC[C@]3(C)[C@H](C(=O)C=C4[C@@]5(C)C=C(C#N)C(=O)C(C)(C)[C@@H]5CC[C@]43C)[C@@H]2C1	-5.3%	·	·	·
Cc1cc(C)c(OP(=O)(OCc2c(-c3ccccc3)no[n+]2[O-])Oc2c(C)cc(C)cc2C)c(C)c1	-4.7%	·	·	·
COc1ccc2c(c1)/C(=C/c1cnc[nH]1)C(=O)N2	39.8µM*	·	·	·
COc1cc(O)c2c(c1)CCC[C@@H](O)[C@H](O)C(=O)/C=C\C[C@H](C)OC2=O	10µM*	·	·	·
Cc1oc(-c2ccc(Cl)cc2)nc1CN1CCC(C(=O)NCCCN2CCN(c3cccc(Cl)c3)CC2)CC1	79.4µM*	-3.9%	25.1µM*	-5.5%
C=C(C)C(=O)O[C@H]1[C@@H]2[C@H](C)C(=O)O[C@@H]2C[C@@H](C)[C@@H]2C=CC(=O)[C@]21C	1.3%[29.8 µM]	·	·	·
